Records with an inconclusive call do not appear. Activity calls are given as the source filed them. Unless noted, calls follow the shape of the dose curve; as a rule, active = well fitted curve in the direction sought with a large enough effect; inconclusive = small, poorly fitted or top-dose-only effect, or another doubt; inactive = no such curve, though single readings can be large; an effect the other way counts as inactive or inconclusive.
Legend:
[1] = target: Glucocorticoid receptor (Homo sapiens) (UniProt P04150); assay: qHTS assay for small molecule agonists of glucocorticoid receptor signaling (AID 588532; active = well fitted curve in the direction sought with a large enough effect in the signal ratio, with a control signal flat; the % refers to the signal ratio;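 also: 100% = dexamethasone at 0.1 µM and 0% = DMSO only wells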); settings: HeLa MMTV-bla, beta-lactamase ratio, agonist, 18 h; stronger effect = higher value; percent of dexamethasone control, DMSO zero
Summary of the method: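 MMTV-bla HeLa, beta-lactamase reporter; medium with 1% charcoal/dextran-stripped FBS; cpds up to 92 uM, 18 h, 37 C; CCF4 readout 460/530 nm; Hill fit → EC50, efficacy vs 0.1 uM dexamethasone = 100%.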

[2] = qHTS assay for small molecule agonists of retinoid X receptor alpha signaling (AID 588544; calls by dose curve;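 as to activation: 0% = DMSO basal wells and 100% = reference agonist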); settings: HEK293T RXRa-UAS-bla, beta-lactamase reporter, 18 h; 530 nm emission
[3] = target: Retinoic acid receptor RXR-alpha (Homo sapiens) (UniProt P19793); assay: as above
[4] = target: Thyroid hormone receptor beta (Homo sapiens) (UniProt P10828); assay: qHTS assay for small molecule agonists of thyroid hormone receptor beta signaling (AID 588545; calls by dose curve;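 also: 0% = DMSO only and 100% = 10 nM T3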)
Summary of the method: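 TR-UAS-bla GripTite HEK 293 cells (2500/well, medium with 2% charcoal/dextran FBS) were treated in agonist mode for 18 h at 37 C, titrated. Beta-lactamase was read by CCF4 ratio after 2 h; normalized to 10 nM T3 (100%) and DMSO, Hill-fitted for EC50 and efficacy.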

[5] = qHTS assay for small molecule antagonists of retinoid X receptor alpha signaling (AID 588546; active = well fitted inhibition curve with a large enough effect in the signal ratio, with a control signal flat, not every such curve was filed as active; the % refers to the signal ratio;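 also: cells stimulated with 9-cis-retinoic acid as agonist; % is scaled to controls: 0 for no effect and ±100 for the full control effect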); settings: HEK293T RXRa-UAS-bla, beta-lactamase ratio, antagonist mode; measured here: W530 green channel, cytotoxicity proxy
Summary of the method: (§1)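 Beta-lactamase reporter inhibition, read as CCF4 fluorescence ratio (ex 405, em 460/530 nm) after 2 h at RT. HEK293T UAS-bla cells, 2500/well, were stimulated with 9-cis-RA at 500 or 100 nM final alongside test compound for 18 h at 37 C.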

[6] = target: Retinoic acid receptor RXR-alpha (Homo sapiens) (UniProt P19793); assay: as above; settings: HEK293T RXRa-UAS-bla, beta-lactamase ratio, antagonist mode
Summary of the method: as §1

[7] = target: Luciferin 4-monooxygenase (Photinus pyralis) (UniProt P08659); assay: Biochemical firefly luciferase enzyme assay for NPC (AID 624030);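 also: purified P. pyralis luciferase at 10 nM with luciferin and ATP substrate; 0% = DMSO and -100% = full luciferase inhibition by PTC124 control; nearly all actives have a fitted effect of over 70% in size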
Summary of the method: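 Counter-screen for direct inhibition of the luciferase enzyme by approved-drug library compounds, run at 10 nM enzyme in 50 mM Tris acetate (final). Luminescence was read within 5 min of enzyme-buffer addition and normalized to PTC124 versus DMSO (0%).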

[8] = qHTS assay for small molecule activators of the nuclear factor-kappa B (NF-kB) signaling pathway (AID 651749; active = well fitted activation curve with a large enough effect in the signal ratio; the % refers to the signal ratio; also: % of control where 0% means no effect); settings: NF-kB-bla ME-180 cells, beta-lactamase FRET ratio, 16 h; activation: stronger effect = higher value
Summary of the method: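 ME-180 cells stably carrying a beta-lactamase reporter under an NF-kB response element were exposed to compound or DMSO vehicle for 16 hr at 37C, 5% CO2. Pathway activation was read by FRET, since reporter expression disrupts FRET.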

[9] = target: Peroxisome proliferator-activated receptor alpha (Homo sapiens) (UniProt Q07869); assay: qHTS assay for small molecule agonists of the peroxisome proliferator-activated receptor alpha (PPARalpha) signaling pathway (AID 651778); settings: PathHunter PPARalpha complementation, chemiluminescence, 6 h; stronger effect = higher value; also: % of control where 0% means no effect
Summary of the method: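 Cells plated at 2,000/well and held overnight at 37 C, 5% CO2, then compound added by pin tool for 6 hr; after PathHunter detection reagent and 60 min at room temperature, chemiluminescence from enzyme complementation was read.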

[10] = qHTS assay for small molecule agonists of the antioxidant response element (ARE) signaling pathway measured by Nrf2-dependant transcriptional activity (AID 720636; active = well fitted curve in the direction sought with a large enough effect in the repeat runs; an effect the other way counts as inactive or inconclusive;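 also: HepG2 cells with an ARE-driven luciferase reporter; % of control where 0% means no effect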)
Summary of the method: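 In HepG2 cells engineered with an Nrf2-responsive luciferase gene, ARE induction was quantified as luminescence after 16 hr compound treatment at 37 C.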

[11] = qHTS assay for small molecule agonists of the antioxidant response element (ARE) signaling pathway measured by Nrf2-dependant transcriptional activity - cell viability counter screen (AID 720653; active = well fitted curve in the direction sought with a large enough effect in the repeat runs; an effect the other way counts as inactive or inconclusive; also: % is scaled to controls: 0 for no effect and ±100 for the full control effect); settings: ARE-bla HepG2 viability, CellTiter-Glo ATP luminescence, 16 h; max response: stronger effect = lower value
Summary of the method: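 ARE-bla HepG2 cells (2,000/well) rested 5 hrs at 37C/5% CO2, then exposed to compounds in DMSO for 16 hrs. Viability was read in the same wells as intracellular ATP by luminescence, 30 min at room temperature after reagent addition.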

[12] = qHTS assay for cell viability of HEK293 cells (AID 743288); settings: ATP luminescence (CellTiter-Glo), 18 h; max response: stronger effect = lower value; also: % is scaled to controls: 0 for no effect and ±100 for the full control effect; nearly all actives have a fitted effect of over 50% in size
Summary of the method: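 Parental HEK293 cells were seeded at 2,000 cells/well, rested at least 5 h at 37 C, then exposed to compounds in DMSO for 18 h at 37 C. Viability was read as ATP-dependent luciferase luminescence after 30 min at room temperature.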

[13] = qHTS assay for cell viability of the p53RE-bla HCT-116 cell line (AID 743292); also: % is scaled to controls: 0 for no effect and ±100 for the full control effect; nearly all actives have a fitted effect of over 55% in size
Summary of the method: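 Intracellular ATP of p53RE-bla HCT-116 cells measured by luciferase luminescence following 16 h compound incubation at 37 C; DMSO-only wells served as vehicle controls.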

[14] = P-glycoprotein substrates identified in KB-8-5-11 adenocarcinoma cell line, qHTS therapeutic library screen (AID 1346987); also: % is scaled to controls: 0 for no effect and ±100 for the full control effect; nearly all actives have a fitted effect of over 65% in size
Summary of the method: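 KB-8-5-11: colchicine-selected sub-line of KB-3-1 over-expressing P-gp; assay medium lacked colchicine. 72 h drug exposure at 37 degree C, CellTiter-Glo.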

[15] = Primary qHTS for Huh7 cytotoxicity: counterscreen for inhibitors of MERS-S pseudotyped particle cell entry (AID 1479147; calls by dose curve); settings: outcome: dose series up to 57.1 µM unless noted
[16] = Primary qHTS for inhibitors of MERS-S pseudo-typed particle cell entry (AID 1479149; calls by dose curve; also: nearly all actives have a fitted effect of over 60% in size)
[17] = Primary qHTS for Vero E6 cytotoxicity: counterscreen for inhibitors of SARS-S pseudo-typed particle cell entry (AID 1479150; calls by dose curve); settings: outcome: dose series up to 57.1 µM unless noted
[18] = Cytotoxicity counterscreen for inhibitors of SARS-CoV-2 cell entry (AID 1645845; calls by dose curve; also: nearly all actives have a fitted effect of over 50% in size)
Summary of the method: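 Expi293F/hACE2 cells seeded overnight; cpd pin-transferred in DMSO, 1 h preincubation, + media, 48 h 37 C 5% CO2; ATPLite 1step luminescence; normalized to cells and no cells.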

[19] = Primary qHTS to identify inhibitors of SARS-CoV-2 cell entry (AID 1645846; calls by dose curve; also: nearly all actives have a fitted effect of over 45% in size); settings: activity change, negative = inhibition: at 57.1 µM (top of the series) unless noted
Summary of the method: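 Luminescence readout (Bright-Glo luciferase) 48 h after pseudoparticle addition. HEK293-ACE2 cells, 1500/well; compound pre-incubation 1 h; Normalized to spike PP and bald PP.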

[20] = target: Glutathione peroxidase 1 (Homo sapiens) (UniProt P07203); assay: Primary qHTS Assay for Inhibitors of Recombinant Selenoprotein Glutathione Peroxidase 1 (GPX1) (AID 1845191); also: nearly all actives have a fitted effect of over 65% in size
Summary of the method: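 Recombinant GPX1 (10 nM final) was preincubated with compound for 30 min at room temperature, then reacted with 1 mM GSH, 0.5 mM CHP, 0.5 mM NADPH and 100 nM glutathione reductase; NADPH fluorescence (340/450 nm) was read at 0 and 15 min.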

[21] = target: Phospholipid hydroperoxide glutathione peroxidase GPX4 (Homo sapiens) (UniProt P36969); assay: Primary qHTS Assay for Inhibitors of Recombinant Selenoprotein Glutathione Peroxidase 4 (GPX4) (AID 1845192); also: % is scaled to controls: 0 for no effect and ±100 for the full control effect; nearly all actives have a fitted effect of over 65% in size
Summary of the method: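 GR-coupled readout: 100 nM GR, 1 mM GSH, 0.5 mM NADPH; NADPH fluorescence (ex 340/em 450 nm) read at t=0 and after 15 min RT. GPX4 200 nM, preincubated 30 min with compound; substrate 0.5 mM CHP.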

KB-3-1 = assay: Cytotoxic Profiling of Annotated Libraries Using Quantitative High-Throughput Screening (AID 1296008); settings: Five cell lines viability, CellTiter-Glo ATP luminescence, 48-72 h; max response: stronger effect = lower value; also: % is scaled to controls: 0 for no effect and ±100 for the full control effect; nearly all actives have a fitted effect of over 60% in size
Summary of the method: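 Compounds were pin-transferred onto cells and incubated 48 or 72 hr at 37 degree Celsius, 95% humidity. CellTiter-Glo was added, plates sat 10 min at room temperature, then ATP-coupled luminescence was imaged as the viability read-out.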

astro = assay: Drug repurposing screens with cells derived from glioblastoma tumor samples (AID 1345199); settings: viability, ATP luminescence, 48 h; series mostly up to 45.9 µM; also: % is scaled to controls: 0 for no effect and ±100 for the full control effect; nearly all actives have a fitted effect of over 40% in size
Summary of the method: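 Four patient lines of CD133+ GBM neurospheres were screened at several concentrations; hits were retested in those lines plus three slower-growing GBM lines, using 48-hour treatment and ATP-based viability.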

[22] = target: Nuclear receptor subfamily 1 group I member 2 (Rattus norvegicus) (UniProt Q9R1A7); assay: qHTS assay for small molecule activators of the rat pregnane X receptor (rPXR) signaling pathway (AID 651751; call rule not given here; also: 0% is about no effect); settings: rPXR reporter cells, luciferase (One-Glo), 24 h
[23] = qHTS assay for small molecule activators of the human pregnane X receptor (PXR) signaling pathway (AID 720659; call rule not given here; also: 0% is about no effect)

Chain of Retinoic acid receptor RXR-alpha (Homo sapiens) (P19793 whole entry, looked up): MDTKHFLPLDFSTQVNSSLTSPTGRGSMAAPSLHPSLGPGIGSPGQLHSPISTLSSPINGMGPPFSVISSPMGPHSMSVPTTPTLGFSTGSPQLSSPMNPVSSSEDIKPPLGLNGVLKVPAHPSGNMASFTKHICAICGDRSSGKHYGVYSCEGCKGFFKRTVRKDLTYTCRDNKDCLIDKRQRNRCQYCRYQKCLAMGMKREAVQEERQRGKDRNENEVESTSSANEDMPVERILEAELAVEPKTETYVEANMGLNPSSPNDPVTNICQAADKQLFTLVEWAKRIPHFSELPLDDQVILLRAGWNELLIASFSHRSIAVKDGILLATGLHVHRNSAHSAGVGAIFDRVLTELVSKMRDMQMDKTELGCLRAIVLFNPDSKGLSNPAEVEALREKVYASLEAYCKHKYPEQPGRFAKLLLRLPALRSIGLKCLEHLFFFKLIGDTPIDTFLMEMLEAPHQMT
Chain of Glucocorticoid receptor (Homo sapiens) (P04150 whole entry, looked up): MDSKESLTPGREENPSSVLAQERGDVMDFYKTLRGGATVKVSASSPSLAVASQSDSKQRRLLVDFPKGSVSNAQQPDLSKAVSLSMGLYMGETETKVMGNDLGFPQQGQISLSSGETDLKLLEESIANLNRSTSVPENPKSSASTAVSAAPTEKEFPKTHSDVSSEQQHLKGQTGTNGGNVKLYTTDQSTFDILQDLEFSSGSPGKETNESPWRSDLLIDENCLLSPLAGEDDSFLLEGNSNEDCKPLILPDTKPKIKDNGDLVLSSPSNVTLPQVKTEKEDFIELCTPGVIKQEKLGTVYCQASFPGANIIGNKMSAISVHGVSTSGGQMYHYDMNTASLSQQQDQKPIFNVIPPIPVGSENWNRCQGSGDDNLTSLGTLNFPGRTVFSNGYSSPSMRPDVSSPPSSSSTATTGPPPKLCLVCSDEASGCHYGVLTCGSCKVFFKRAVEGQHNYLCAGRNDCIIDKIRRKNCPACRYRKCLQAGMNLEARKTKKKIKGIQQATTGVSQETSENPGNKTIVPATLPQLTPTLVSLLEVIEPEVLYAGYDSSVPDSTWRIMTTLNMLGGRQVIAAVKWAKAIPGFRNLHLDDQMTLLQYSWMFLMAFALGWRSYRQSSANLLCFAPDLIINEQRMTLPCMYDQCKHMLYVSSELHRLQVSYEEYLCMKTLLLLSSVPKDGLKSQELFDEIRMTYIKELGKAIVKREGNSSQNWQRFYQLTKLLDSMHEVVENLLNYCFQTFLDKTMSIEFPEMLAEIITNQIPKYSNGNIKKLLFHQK
Chain of Phospholipid hydroperoxide glutathione peroxidase GPX4 (Homo sapiens) (P36969 whole entry, looked up): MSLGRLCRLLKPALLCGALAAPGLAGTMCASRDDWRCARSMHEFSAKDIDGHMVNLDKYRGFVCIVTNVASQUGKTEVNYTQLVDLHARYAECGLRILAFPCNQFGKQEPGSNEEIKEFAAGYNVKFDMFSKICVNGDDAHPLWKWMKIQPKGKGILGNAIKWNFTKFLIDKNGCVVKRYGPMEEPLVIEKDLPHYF
Chain of Glutathione peroxidase 1 (Homo sapiens) (P07203 whole entry, looked up): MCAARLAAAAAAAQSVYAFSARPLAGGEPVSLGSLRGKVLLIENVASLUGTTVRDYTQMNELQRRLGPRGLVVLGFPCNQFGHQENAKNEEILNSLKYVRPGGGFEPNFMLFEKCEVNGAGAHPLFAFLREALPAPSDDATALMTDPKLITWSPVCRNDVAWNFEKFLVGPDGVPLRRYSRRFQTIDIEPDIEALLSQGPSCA
Chain of Nuclear receptor subfamily 1 group I member 2 (Rattus norvegicus) (Q9R1A7 whole entry, looked up): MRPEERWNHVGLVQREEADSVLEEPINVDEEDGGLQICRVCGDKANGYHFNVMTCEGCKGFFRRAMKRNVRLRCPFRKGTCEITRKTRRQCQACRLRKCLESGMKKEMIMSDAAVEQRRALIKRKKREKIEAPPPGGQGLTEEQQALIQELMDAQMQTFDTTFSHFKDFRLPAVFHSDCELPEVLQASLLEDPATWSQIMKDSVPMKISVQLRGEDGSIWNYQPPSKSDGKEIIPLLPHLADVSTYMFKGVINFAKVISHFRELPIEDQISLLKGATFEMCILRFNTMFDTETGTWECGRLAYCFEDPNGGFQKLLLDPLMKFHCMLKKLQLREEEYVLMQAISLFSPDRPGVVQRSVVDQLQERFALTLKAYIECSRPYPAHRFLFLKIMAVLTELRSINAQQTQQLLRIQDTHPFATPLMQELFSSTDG
Chain of Luciferin 4-monooxygenase (Photinus pyralis) (P08659 whole entry, looked up): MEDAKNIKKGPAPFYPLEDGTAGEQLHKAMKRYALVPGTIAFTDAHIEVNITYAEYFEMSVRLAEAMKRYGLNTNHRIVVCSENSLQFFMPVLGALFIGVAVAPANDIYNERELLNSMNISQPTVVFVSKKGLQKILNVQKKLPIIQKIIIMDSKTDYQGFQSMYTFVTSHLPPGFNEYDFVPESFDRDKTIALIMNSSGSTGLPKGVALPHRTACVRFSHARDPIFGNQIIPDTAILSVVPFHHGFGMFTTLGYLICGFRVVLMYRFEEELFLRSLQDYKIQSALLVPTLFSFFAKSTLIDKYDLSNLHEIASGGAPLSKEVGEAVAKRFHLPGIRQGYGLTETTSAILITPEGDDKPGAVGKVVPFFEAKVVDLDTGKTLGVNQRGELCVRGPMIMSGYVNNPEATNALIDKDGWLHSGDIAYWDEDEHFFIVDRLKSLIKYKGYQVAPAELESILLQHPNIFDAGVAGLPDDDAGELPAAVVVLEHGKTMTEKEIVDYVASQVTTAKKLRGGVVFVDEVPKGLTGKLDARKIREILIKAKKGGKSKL
Chain of Peroxisome proliferator-activated receptor alpha (Homo sapiens) (Q07869 whole entry, looked up): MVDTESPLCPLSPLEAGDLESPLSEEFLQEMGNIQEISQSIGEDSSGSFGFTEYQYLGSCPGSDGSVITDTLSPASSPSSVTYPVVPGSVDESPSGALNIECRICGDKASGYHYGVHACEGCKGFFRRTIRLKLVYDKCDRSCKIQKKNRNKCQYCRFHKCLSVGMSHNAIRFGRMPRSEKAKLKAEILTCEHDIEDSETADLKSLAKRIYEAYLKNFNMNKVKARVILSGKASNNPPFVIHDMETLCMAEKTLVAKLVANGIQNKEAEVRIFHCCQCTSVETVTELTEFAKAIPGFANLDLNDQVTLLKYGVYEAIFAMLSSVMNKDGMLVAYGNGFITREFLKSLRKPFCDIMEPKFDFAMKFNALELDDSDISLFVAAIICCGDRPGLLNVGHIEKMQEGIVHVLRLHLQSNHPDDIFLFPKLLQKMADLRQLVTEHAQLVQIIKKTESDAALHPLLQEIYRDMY
Chain of Thyroid hormone receptor beta (Homo sapiens) (P10828 whole entry, looked up): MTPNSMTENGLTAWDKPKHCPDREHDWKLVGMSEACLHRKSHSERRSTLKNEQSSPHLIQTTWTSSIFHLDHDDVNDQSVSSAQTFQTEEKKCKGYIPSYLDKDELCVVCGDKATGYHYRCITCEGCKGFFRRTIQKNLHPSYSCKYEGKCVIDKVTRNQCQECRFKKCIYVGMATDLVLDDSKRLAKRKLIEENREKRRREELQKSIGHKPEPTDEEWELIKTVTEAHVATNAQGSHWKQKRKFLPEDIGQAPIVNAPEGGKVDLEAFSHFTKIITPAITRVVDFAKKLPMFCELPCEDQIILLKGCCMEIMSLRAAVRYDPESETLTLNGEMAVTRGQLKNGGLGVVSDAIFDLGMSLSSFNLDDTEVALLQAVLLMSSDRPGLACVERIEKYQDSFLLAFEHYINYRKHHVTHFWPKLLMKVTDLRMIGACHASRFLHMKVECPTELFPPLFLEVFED

OCCN(CCO)CCO
-6.39%: max response [2]
-24%: activity change, negative = inhibition [19]
-16.2%: max response [5]
inactive: activation [1] -3.04% | outcome [3] | Potency [4] | max response [6] -4.54% | Potency [7] | activation [8] -1.09% | max response [9] -0.143% | Potency [10] | max response [11] -4.95% | max response [12] -0.515% | outcome [13] | Potency [14] | outcome [15] | Potency [16] | outcome [17] | Potency [18] | Potency [20] | Potency [21] | max response (KB-3-1) 0.954% | Potency (astro) | max response [22] -1.5% | outcome [23]

— PubChem BioAssay (NCATS)
